Screens as filed in PubChem.
FXN GAA850 act – increases GAA850 frataxin promoter reporter activity; HEK293 lucGAA850 FXN promoter luciferase reporter, 24 h; percent of 10 µM SAHA response; activation, % at 6 µM; 360,000 compounds, 0.56% hits;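 active means activation above the average of all compounds screened plus 3 SD, cutoff fixed separately per campaign, cut at about 7.5% in these data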;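 further: 0% = DMSO wells and 100% = 10 µM SAHA wells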
HSF1 inh – HSF1 inhibition; 300,000 compounds, 0.77% hits; activity change, negative = inhibition, % at 7.5 µM (by protocol); NIH3T3-HGL HSE-luciferase, MG132-induced, luminescence 8 h; stronger effect = lower value;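 active means more than half of replicate wells show activity change below -50%, luminescence cut by over half; inconclusive means some wells, but at most half, below -50%; inactive means no replicate well below -50%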;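 further: luciferase reports HSF-1 transcriptional activity via heat shock element; 0% = median of DMSO wells and -100% = zero luminescence signal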
DAX1 inh – inhibitors of human orphan nuclear receptor DAX1 (NR0B1) | P51843 | HEK293 Gal4-DAX1 luciferase reporter, luminescence | inhibition, % at 6.75 µM | 340,000 compounds, 0.99% hits | AID 504766;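 active means inhibition above the mean over all tested compounds plus 3 SD, cut at about 4.2% in these data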;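 further: 0% = DAX1-transfected cells with DMSO and 100% = empty-vector control cells with DMSO; inhibition shows as a rise in luminescence from relieved DAX1 repression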
Target sequence (P51843 207-470 limits assumed): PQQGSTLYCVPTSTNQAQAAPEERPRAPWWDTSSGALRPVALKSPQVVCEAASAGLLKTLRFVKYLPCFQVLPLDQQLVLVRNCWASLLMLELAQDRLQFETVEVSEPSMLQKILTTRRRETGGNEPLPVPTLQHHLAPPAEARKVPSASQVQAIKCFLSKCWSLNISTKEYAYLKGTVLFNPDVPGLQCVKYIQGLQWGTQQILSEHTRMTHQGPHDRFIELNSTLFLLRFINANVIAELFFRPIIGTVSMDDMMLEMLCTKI
HSF-1 act – increases HSF-1 driven luciferase reporter signal; 300,000 compounds, 1.7% hits; NIH3T3-HGL HSF-1 luciferase reporter, MG132, 8 h; 100% = twice DMSO control signal; activation, % at 9 µM;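 active means mean replicate activation of at least 50% with a set share of replicates each reaching 50%; inconclusive means only one of those two conditions met; inactive means mean below 50% and too few replicates reaching it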;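 further: 0% = median of the neutral control wells and 100% = twice that signal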
AHR act – activators of human aryl hydrocarbon receptor; P35869; AHR-responsive luciferase reporter cells, luminescence; activation, % at 5 µM; 320,000 compounds, 2.5% hits; in the data active means activation above about 47%;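 further: 0% = vehicle wells and 100% = reference agonist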
An asterisk follows results filed as active. Only some compounds are listed: those with a hit (about 5.4% of all), similar ones and a draw of the others.

CN(C)CCCNc1ccc(-c2cc(Nc3cccc(Cl)c3)ncn2)cn1 was read as FXN GAA850 act 0, HSF1 inh 0, DAX1 inh 0, HSF-1 act 1 and AHR act -2.
`CCCCNC(=O)C1(NC(=O)Nc2ccc(C)cc2)CCCCC1` gave FXN GAA850 act 2, HSF1 inh -2, HSF-1 act -7 and AHR act -1.
Screening O=C(Nc1cc(C(F)(F)F)ccc1-n1cncn1)c1cn2ccccc2n1 returned FXN GAA850 act 2, DAX1 inh -1 and AHR act 78*.
`CC1CCN(C(=O)CSc2nc3c(cnn3-c3ccccc3)c(=O)[nH]2)CC1` gave FXN GAA850 act 2, HSF1 inh 0, DAX1 inh 0, HSF-1 act -1 and AHR act 8.
COCCNC(=O)Cn1nc(C)c([N+](=O)[O-])c1C was read as FXN GAA850 act 1, HSF1 inh -2, DAX1 inh 0, HSF-1 act -1 and AHR act 5.
`COc1ccc2c(n1)Sc1nc3ccccc3nc1N2` gave FXN GAA850 act 3, HSF1 inh 27, DAX1 inh 5.5*, HSF-1 act 55* and AHR act 64*.
N/C(=N\OC(=O)c1ccc2ccccc2c1)c1ccccn1 was read as FXN GAA850 act -7, HSF1 inh -85*, DAX1 inh -5, HSF-1 act -89 and AHR act -13.
Screening COC(=O)c1sc(NC(=S)NC(=O)c2ccc(F)cc2)nc1C returned HSF1 inh 5, HSF-1 act 2 and AHR act 3.
`CCCCOc1ccc(C(=O)N2CCCCCC2)cc1` gave FXN GAA850 act 4, HSF1 inh 2, DAX1 inh 1, HSF-1 act 4 and AHR act 6.
For COc1ccc(S(=O)(=O)NCCc2cn3nc(C)c(C)nc3n2)cc1F the results were FXN GAA850 act 0, HSF1 inh -4, DAX1 inh 1, HSF-1 act 8 and AHR act 7.
For COC(=O)C1=C(C)Nc2ccc(C)cc2S1 the results were FXN GAA850 act -1, HSF1 inh -11, DAX1 inh 4.2*, HSF-1 act -20 and AHR act 18.
For Cc1ccc(C(=O)Oc2oc(-c3ccco3)nc2C=Nc2ccc(Cl)cc2)cc1 the results were FXN GAA850 act 2, HSF1 inh 53, DAX1 inh 0, HSF-1 act 86* and AHR act 21.
Screening Cc1cc(C)n2nc(-c3ccccc3)cc2n1 returned FXN GAA850 act 5, HSF1 inh 26, DAX1 inh 2, HSF-1 act 45 and AHR act 24.
`O=C(NC(=S)Nc1ccc(F)cc1)c1ccc2c(c1)OCCO2` gave FXN GAA850 act 3, HSF1 inh -68*, DAX1 inh 3, HSF-1 act -73 and AHR act 14.
COc1cccc(NC(=O)NCCC2=CCCCC2)c1 was read as FXN GAA850 act 6, HSF1 inh 19, DAX1 inh 1, HSF-1 act 46 and AHR act 16.
`Cc1nn(-c2ccccc2)c2c1C(c1ccncc1)C(C#N)=C(N)O2` (centres undefined) gave FXN GAA850 act -3, HSF1 inh 1, DAX1 inh 2, HSF-1 act 26 and AHR act 17.
`COc1ccc(-c2nc3cnccn3c2NCc2ccccc2)cc1SC1CCCCC1` gave FXN GAA850 act -2, HSF1 inh 12, DAX1 inh 0, HSF-1 act 0 and AHR act 50*.
Screening O=C(Cn1nc(-c2ccc(Cl)cc2)ccc1=O)NCC1CCCO1 (centres undefined) returned FXN GAA850 act -1, HSF1 inh -57*, DAX1 inh 0, HSF-1 act -64 and AHR act -1.
For CC(C)NC(=O)CCc1nnc(Cc2cccc(C(F)(F)F)c2)o1 the results were FXN GAA850 act 2, HSF1 inh 8, DAX1 inh 1, HSF-1 act 31 and AHR act 7.
For Cc1ccc(NC(=O)C2CCN(S(=O)(=O)c3cccnc3)CC2)cc1C the results were FXN GAA850 act -2, HSF1 inh -8, DAX1 inh 0, HSF-1 act 0 and AHR act 3.
`Cc1ccc(S(=O)(=O)Cn2nnnc2C(C(C)C)N2CCSCC2)cc1` (centres undefined) gave FXN GAA850 act 0, HSF1 inh 1, DAX1 inh -1, HSF-1 act 6 and AHR act 1.
CCCOc1c(Br)cc(C(=O)NCC)cc1OC was read as FXN GAA850 act 2, HSF1 inh -6, DAX1 inh 0, HSF-1 act 2 and AHR act 79*.
